Experiment in all cases: PBM binding z-score (relative to random genomic background probes); higher = stronger binding; sequences stand for … in GC…GCGATTGACAGCGTAGAATGAAGG
Test [1] has as its system FXR:RXRa (NR concentration 270 nM, RXRa partner concentration 90 nM). An outline of the steps: (§1)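 The probes on custom Agilent 4×180K protein-binding microarrays were double-stranded, with 34-nt variable regions bearing direct-repeat seeds, single-nucleotide variants, half-site ablations and random human genomic background sequences. Incubation lasted 1 h with ligand-free nuclear receptor dimers in PBS pH 7.4, 2% milk, 0.02% Triton X-100, 1 mM DTT, 0.2 mg/mL BSA and 0.4 mg/ml salmon testes DNA. Antibodies against each partner (one per run) detected bound dimers, and fluorescence scans were regression-normalized. Binding z-scores take the random background probes as reference.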

Test [2] has as its system LXRa:RXRa (NR concentration 270 nM, RXRa partner concentration 90 nM). An outline of the steps:
as §1

The test system of test [3] is LXRa homodimer (NR concentration 270 nM). Put shortly:
as §1

Test [4] has as its system LXRb:RXRa (NR concentration 270 nM, RXRa partner concentration 90 nM). Put shortly:
as §1

Test [5] deals with LXRb homodimer (NR concentration 270 nM). Put shortly: as §1
The test system of test [6] is PPARa:RXRa (NR concentration 270 nM, RXRa partner concentration 90 nM). Put shortly: as §1
The test system of test [7] is PPARg:RXRa (NR concentration 180 nM, RXRa partner concentration 90 nM). Put shortly:
as §1

The test system of test [8] is PPARg:RXRa 270nM:90nM, anti-RXR (NR concentration 270 nM, RXRa partner concentration 90 nM). Put shortly:
as §1

For test [9], the system named is PPARg:RXRa 30nM:10nM, anti-RXR (NR concentration 30 nM, RXRa partner concentration 10 nM). An outline of the steps: as §1
Test [10] relates to PPARg:RXRa 90nM:30nM, anti-RXR (NR concentration 90 nM, RXRa partner concentration 30 nM). An outline of the steps: as §1

GCTGCTAGGTCAACTGATCGTCAGCTAAAGCTCG: the PBM binding z-score in test [1] was 4.12; in test [2], 2.74; in [3], -0.171; in [4] it was 1.86; in [5], -0.26; in test [6] it was 3.62. Further, the PBM binding z-score stood at 2.54 in test [7], 3.43 in test [8], 0.361 in test [9] and 2.23 in test [10].

In the case of TATACAGCGTCAAAGGCCAGAGTACGAATGTCGA, the PBM binding z-score was -0.579 in test [1]; -0.473 in test [2]; -0.358 in test [3]; -0.616 in [4]; -0.382 in [5]; 0.0937 in [6]. In addition, the PBM binding z-score in test [7] is 1.16; in [8], 1.62; in [9], 0.56; in test [10], 1.13.

In the case of ATATGTAGGTTACATCCGGGTCATTCATGCTATG, the PBM binding z-score in test [1] was found to be 2.21; in test [2], 4.15; in test [3], 1.59; in test [4], 3.05; in [5], 0.928; in [6], 4.55. Also, the PBM binding z-score in test [7] stood at 6.16; in [8] it was 5.07; in test [9] it was 2.55; in test [10], 4.45.

Consider GCTTGTAGATCAAGGTTACGAAAGACTAAGCTAA, for which the PBM binding z-score in test [1] was 0.195; in [2], 1.01; in test [3] it was -0.347; in test [4], 0.883; in test [5] it was -0.378; in test [6], 1.97. Besides, the PBM binding z-score was 0.804 in test [7], 1.64 in test [8], 0.408 in test [9] and 1.13 in test [10].

For GTACCAAGGTGAATAGGTCCTTGATGAGTAGGCG, the PBM binding z-score was 0.104 in test [1]; 0.0189 in test [2]; -0.541 in test [3]; -0.255 in test [4]; -0.745 in test [5]; 1.27 in test [6]. Besides, the PBM binding z-score stood at 0.918 in test [7], 0.908 in test [8], 0.0599 in test [9] and 0.237 in test [10].

CGTCCAAGGTCAAAGGTCAGTGACGAGATGACGG: the PBM binding z-score in test [1] is 8.29; in test [2], 6.97; in test [3], 3.55; in test [4], 6.4; in test [5], 2.01; in test [6] it was 7.03. For the same sequence, the PBM binding z-score in test [7] was 10.8; in test [8], 9.11; in test [9] it was 8.03; in [10], 9.31.

Turning to CCTACTGGGCCATCAGGTCATAGATATCAACGTT, the PBM binding z-score was 1.22 in test [1]; 0.89 in [2]; 0.812 in [3]; 1.18 in test [4]; -0.323 in test [5]; 2.72 in test [6]. In addition, the PBM binding z-score in test [7] amounted to 3.22; in test [8], 3.9; in test [9], 1.86; in test [10], 3.15.

In the case of GCATATAGGCAATACAAGGTGAAAGTCCGATTGT, the PBM binding z-score in test [1] is 0.177; in test [2], 0.0524; in test [3], -0.175; in test [4] it was 0.343; in test [5] it was -0.636; in test [6], 1.12. In addition, the PBM binding z-score worked out at 0.804 in test [7], 0.669 in test [8], 0.415 in test [9] and 0.712 in [10].

With CGTCCTAGGTCATAGGAGGTCAGTGAAGACAGAT, the PBM binding z-score in [1] was 5.53; in test [2], 6.34; in test [3], 3.87; in [4], 5.18; in [5], 0.0467; in test [6] it was 4.91. Also, the PBM binding z-score in [7] amounted to 3.72; in test [8], 4.05; in test [9], 1.4; in [10] it was 3.09.

As for TCGAGTAGGTTTCCAATGGGGCATTCAGCTTTCT, the PBM binding z-score in [1] is 0.0114; in [2] it was -0.0745; in test [3] it was -0.502; in test [4] it was 0.0167; in test [5] it was -0.0602; in test [6], -0.255. In addition, the PBM binding z-score in [7] was -0.735; in test [8], 0.178; in test [9], 0.836; in [10], 0.304.

As for CGAACTAGGTCATTGACAGGATAGTGAATAGTAA, the PBM binding z-score in test [1] is 4.3; in test [2], 2.82; in [3], 0.355; in test [4], 2.01; in [5] it was -0.145; in test [6], 4.83. Also, the PBM binding z-score in test [7] amounted to 7.71; in test [8], 6.36; in [9] it was 3.54; in test [10], 5.85.

As for TGAATAAGGTTAAAGATCAGGGAACGTGGCGTCG, the PBM binding z-score was 2.83 in [1]; 2.57 in test [2]; 0.114 in [3]; 1.71 in test [4]; 0.337 in test [5]; 3.91 in test [6]. The PBM binding z-score came to 4.41 in test [7], 5.68 in test [8], 4.08 in test [9] and 5.9 in test [10].

The values are drawn from the supplement of paper PMC6555819.
